PubChem BioAssay (NCATS)
Inconclusive results are not listed. Active and inactive are the calls of the source. The call rests on the fitted dose curve; in most records, active means well fitted curve in the direction sought with a large enough effect; inconclusive means small, poorly fitted or top-dose-only effect, or another doubt; inactive means no such curve, though single readings can be large; an effect the other way counts as inactive or inconclusive.

Assays:
[1] = target: ATP-dependent 6-phosphofructokinase (Trypanosoma brucei brucei) (UniProt O15648); assay: qHTS Assay to Find Inhibitors of T. brucei phosphofructokinase: hit validation (AID 492961);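 further: luminescence reports ADP formed as PFK phosphorylates fructose-6-phosphate with ATP; on the % scale 0 is the no-effect control and ±100 the full control effect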
Chain of ATP-dependent 6-phosphofructokinase (Trypanosoma brucei brucei) (O15648 whole entry, looked up): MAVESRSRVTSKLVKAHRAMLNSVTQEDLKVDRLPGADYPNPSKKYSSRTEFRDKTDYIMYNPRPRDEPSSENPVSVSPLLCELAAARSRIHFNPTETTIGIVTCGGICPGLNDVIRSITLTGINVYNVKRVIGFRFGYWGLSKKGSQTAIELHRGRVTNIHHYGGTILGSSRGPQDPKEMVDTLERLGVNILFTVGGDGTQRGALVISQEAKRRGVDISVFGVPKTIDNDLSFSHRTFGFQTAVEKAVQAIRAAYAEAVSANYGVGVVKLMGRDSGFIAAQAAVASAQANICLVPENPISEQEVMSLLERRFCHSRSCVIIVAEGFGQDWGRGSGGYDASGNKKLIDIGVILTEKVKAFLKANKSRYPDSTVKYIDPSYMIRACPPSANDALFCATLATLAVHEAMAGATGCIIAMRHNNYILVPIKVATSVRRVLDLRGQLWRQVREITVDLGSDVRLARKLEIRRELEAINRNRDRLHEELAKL
How it was run: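 Percent activity derived from corrected luminescence, normalized between 0x and 1x enzyme controls, then fitted to concentration-response curves. Conditions: 1.25 nM PFK, 0.1 mM ATP, 0.5 mM F6P, 45 min RT.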

[2] = qHTS profiling for inhibitors of Plasmodium falciparum proliferation (AID 504749); further: potency means the concentration at half of the fitted maximal effect;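 on activity, negative = inhibition: 0% = DMSO vehicle and full inhibition = artemisinin control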; on all read-outs here: nearly all actives have a fitted effect of over 60% in size; conditions: P. falciparum in erythrocytes, SYBR Green DNA, 72 h; for activity, negative = inhibition: at 28.7 µM (top of the series)
How it was run: (§1)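 P. falciparum-infected erythrocytes (0.3% parasitemia, 2.5% hematocrit final) were exposed to compounds for 72 h at 37 C in 5% CO2, then lysed with SYBR Green buffer overnight at room temperature; parasite DNA fluorescence was normalized to artemisinin and DMSO controls.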

[3] = tested on: 3D7; assay: as above; conditions: P. falciparum in erythrocytes, SYBR Green DNA, 72 h; series mostly up to 28.7 µM
How it was run: as §1

[4] = tested on: AA1029; assay: as above; conditions: P. falciparum in erythrocytes, SYBR Green DNA, 72 h; series mostly up to 28.7 µM
How it was run: as §1

[5] = tested on: AS120; assay: as above; conditions: P. falciparum in erythrocytes, SYBR Green DNA, 72 h; series mostly up to 28.7 µM
How it was run: as §1

[6] = tested on: ATS189; assay: as above; conditions: P. falciparum in erythrocytes, SYBR Green DNA, 72 h; series mostly up to 28.7 µM
How it was run: as §1

[7] = tested on: CP185; assay: as above; conditions: P. falciparum in erythrocytes, SYBR Green DNA, 72 h; series mostly up to 28.7 µM
How it was run: as §1

[8] = tested on: CP191; assay: as above; conditions: P. falciparum in erythrocytes, SYBR Green DNA, 72 h; series mostly up to 28.7 µM
How it was run: as §1

[9] = tested on: CP194; assay: as above; conditions: P. falciparum in erythrocytes, SYBR Green DNA, 72 h; series mostly up to 28.7 µM
How it was run: as §1

[10] = tested on: CP217; assay: as above; conditions: P. falciparum in erythrocytes, SYBR Green DNA, 72 h; series mostly up to 28.7 µM
How it was run: as §1

[11] = tested on: CP237; assay: as above; conditions: P. falciparum in erythrocytes, SYBR Green DNA, 72 h; series mostly up to 28.7 µM
How it was run: as §1

[12] = tested on: CP238; assay: as above; conditions: P. falciparum in erythrocytes, SYBR Green DNA, 72 h; series mostly up to 28.7 µM
How it was run: as §1

[13] = tested on: CP252; assay: as above; conditions: P. falciparum in erythrocytes, SYBR Green DNA, 72 h; series mostly up to 28.7 µM
How it was run: as §1

[14] = tested on: CP265; assay: as above; conditions: P. falciparum in erythrocytes, SYBR Green DNA, 72 h; series mostly up to 28.7 µM
How it was run: as §1

[15] = tested on: CP286; assay: as above; conditions: P. falciparum in erythrocytes, SYBR Green DNA, 72 h; series mostly up to 28.7 µM
How it was run: as §1

[16] = tested on: DFO2036; assay: as above; conditions: P. falciparum in erythrocytes, SYBR Green DNA, 72 h; series mostly up to 28.7 µM
How it was run: as §1

[17] = tested on: DIV30; assay: as above; conditions: P. falciparum in erythrocytes, SYBR Green DNA, 72 h; series mostly up to 28.7 µM
How it was run: as §1

[18] = tested on: Dd2; assay: as above; conditions: P. falciparum in erythrocytes, SYBR Green DNA, 72 h; series mostly up to 28.7 µM
How it was run: as §1

[19] = tested on: N140; assay: as above; conditions: P. falciparum in erythrocytes, SYBR Green DNA, 72 h; series mostly up to 28.7 µM
How it was run: as §1

[20] = tested on: P94_40; assay: as above; conditions: P. falciparum in erythrocytes, SYBR Green DNA, 72 h; series mostly up to 28.7 µM
How it was run: as §1

CCN(CC)C(=O)Nc1ccc(OC[C@H](O)CNC(C)(C)C)c(C(C)=O)c1
inactive: Potency [1] | activity, negative = inhibition ([2]; parasite line A) 5.16% | activity, negative = inhibition ([2]; parasite line B) -3.7% | Potency [3] | Potency [4] | Potency [5] | Potency [6] | Potency [7] | Potency [8] | Potency [9] | Potency [10] | Potency [11] | Potency [12] | Potency [13] | Potency [14] | Potency [15] | Potency [16] | Potency [17] | Potency [18] | Potency [19] | Potency [20]

COc1cccc2c1C(=O)c1c(O)c3c(c(O)c1C2=O)C[C@@](O)(C(=O)CO)C[C@@H]3OC1CC(N)C(O)C(C)O1 (stereo not given in full)
inactive: Potency [1]
active: Potency ([2]; parasite line A) 2000 nM | Potency ([2]; parasite line B) 3160 nM | Potency [3] 1000 nM | Potency [4] 2240 nM | Potency [5] 2240 nM | Potency [6] 2510 nM | Potency [7] 2240 nM | Potency [8] 2240 nM | Potency [9] 4780 nM | Potency [10] 2510 nM | Potency [11] 891 nM | Potency [12] 2240 nM | Potency [13] 2510 nM | Potency [14] 3980 nM | Potency [15] 398 nM | Potency [16] 2000 nM | Potency [17] 4260 nM | Potency [18] 1260 nM | Potency [19] 2510 nM | Potency [20] 2000 nM

Cc1ccc(S(=O)(=O)NC(=O)NC(C)Cc2ccccc2)cc1 (stereo not given)
inactive: Potency [1] | activity, negative = inhibition ([2]; parasite line A) 7.07% | activity, negative = inhibition ([2]; parasite line B) 4.66% | Potency [3] | Potency [4] | Potency [5] | Potency [6] | Potency [7] | Potency [8] | Potency [9] | Potency [10] | Potency [11] | Potency [12] | Potency [13] | Potency [14] | Potency [15] | Potency [16] | Potency [17] | Potency [18] | Potency [19] | Potency [20]

NC(C(=O)O)c1ccc(O)cc1 (stereo not given)
inactive: Potency [1] | activity, negative = inhibition ([2]; parasite line A) 3.02% | activity, negative = inhibition ([2]; parasite line B) 9.1% | Potency [3] | Potency [4] | Potency [5] | Potency [6] | Potency [7] | Potency [8] | Potency [9] | Potency [10] | Potency [11] | Potency [12] | Potency [13] | Potency [14] | Potency [15] | Potency [16] | Potency [17] | Potency [18] | Potency [19] | Potency [20]

CCCC[C@H](O)c1ccccc1
inactive: Potency [1] | activity, negative = inhibition ([2]; parasite line A) -2.26% | activity, negative = inhibition ([2]; parasite line B) -1.87% | Potency [3] | Potency [4] | Potency [5] | Potency [6] | Potency [7] | Potency [8] | Potency [9] | Potency [10] | Potency [11] | Potency [12] | Potency [13] | Potency [14] | Potency [15] | Potency [16] | Potency [17] | Potency [18] | Potency [19] | Potency [20]
